The assay deals with ARHGAP5. Description: pooled miR-30 sensor sort-seq; sequence = guide strand. To be noted: shRNA.
With TACAAGACCATCATAGATCTTT, the sensor-assay potency score (higher = more potent) worked out at 0.493. Turning to TCAAATAACAAAATCAGCCAGA, the sensor-assay potency score (higher = more potent) was -0.237.

As to ATGATCTTGATCAAACTGCTTT, the sensor-assay potency score (higher = more potent) is -0.663. In the case of TTCTACAACAAATTTCATGTTT it was -0.238; in that of TTTTTGTCCAAATCCAGCCTGT, -0.169; in that of TTCTATAGTATGACTTGGCTTT, 0.162.

As for TTTAGCCACAAGCATGTCCTTG, the sensor-assay potency score (higher = more potent) was -0.792. Take TTTAGTTATCTACACCGACTGC: the sensor-assay potency score (higher = more potent) is -0.686.

For the sequence TAGTAGACAGAAACTCTCGATT, the sensor-assay potency score (higher = more potent) is -0.0895.

With TGAAGTATACTACTGAACCCTG, the sensor-assay potency score (higher = more potent) is -0.25. As to TAATTGTGGTTGTATCAGCTGA, the sensor-assay potency score (higher = more potent) was -0.356. On to TTGCACAACATTATCAACTCAC, for which the sensor-assay potency score (higher = more potent) came out at 0.731. In the case of TTGCTTTTTGTCCAAATCCAGC it was -1.64. To TTATGTTGCTGACTAACCCTGT belongs 0.477; to TAAGGTTGCATGCAGCAGCAGC, -0.593; to TAGTAGTAGACAGAAACTCTCG, 0.344. In the case of TTTTATTTCATTATGGACCATA it was -0.301; in that of TAAACCTCTCCAGTCATGCTTA, -0.431; in that of TTTCTTAACAATTTCTTTCAAG, -0.634. Consider TTTGAATATTGTCTTGGTCAGT, for which the sensor-assay potency score (higher = more potent) is -0.551.

TTTATGTTGCTGACTAACCCTG: the sensor-assay potency score (higher = more potent) is -0.695. To TTCTACACTATACTAAATGTGT belongs -0.488.

TTTCTTTCAAACAACATCCCAA: the sensor-assay potency score (higher = more potent) worked out at 0.179. To TAGATTGATATTATGATCTTGA belongs 1.05.

The values above are taken from the OligoGym collection.
Further: reference of the scale not given here.
